Measured values taken from the supplement of paper PMC11402862.

System: PPARalpha LBD (GAL4 fusion)
Experiment: luciferase reporter transactivation, fold of solvent control; higher = stronger receptor activation
Details: HEK293T, exposure time: 24 h
Protocol: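 HEK293T cells were transiently transfected with a GAL4-DBD fused to the ligand-binding domain of a human nuclear receptor (PPARα, PPARγ, PPARδ, FXR, LXRα, PXR, RARα or CAR), the GAL4-(UAS)5-TK firefly luciferase reporter and a Renilla luciferase normalisation plasmid. Cells were exposed to compound for 24 h in 0.5% DMSO. Firefly/Renilla luciferase was expressed as fold of the solvent control (=1). Values are the mean of 2-3 biological replicates; receptor agonists were used as positive controls.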

SMILES | luciferase reporter transactivation (concentration: 1 µM) | luciferase reporter transactivation (concentration: 5 µM) | luciferase reporter transactivation (concentration: 10 µM) | luciferase reporter transactivation (concentration: 25 µM) | luciferase reporter transactivation (concentration: 50 µM) | luciferase reporter transactivation (concentration: 100 µM) | luciferase reporter transactivation (concentration: 250 µM) | luciferase reporter transactivation (concentration: 500 µM) | luciferase reporter transactivation (concentration: 2.5 µM)
O=C(O)C(F)(F)C(F)(F)F [perfluoropropanoic acid] | 1.08 | 1.01 | 1.07 | 1.03 | 1.12 | 1.78 | 1.42 | 1.98 | –
NS(=O)(=O)C(F)(F)C(F)(F)C(F)(F)C(F)(F)C(F)(F)C(F)(F)C(F)(F)C(F)(F)F [perfluorooctane sulfonamide] | 0.788 | 0.904 | 0.796 | – | – | 1.2 | – | – | 0.548
